Screens deposited in PubChem BioAssay by National Center for Advancing Translational Sciences (NCATS).
Hits are enriched below; roughly 8% of the tested compounds scored in any of these assays.
Marburg entry: qHTS for Inhibitors of binding or entry into cells for Marburg Virus; Potency, µM (doses to about 49.2 µM), without a hit: at the highest dose activity change, negative = inhibition, hits mostly inhibitors; 6.5% of 18,000 active; AID 720532, 2013; Marburg virus pseudotype entry/binding inhibition, cell-based
Lassa entry: qHTS for Inhibitors of binding or entry into cells for Lassa Virus. Potency, µM (titrated, usually from 49.2 µM), inactives show at the highest dose activity change, negative = inhibition, actives largely listed as inhibitors. Lassa virus pseudotyped entry inhibition, cell-based qHTS. 4.1% of 18,000 active
The depositor's hits bear a star; ? = inconclusive; . = not tested or not shown; ! = a repeat was not active; [ ] = dose if it differs, or a comment. The call rests on the fitted dose curve; tested in HEK293 cells. On the % scale 0 is the no-effect control and ±100 the full control effect; potency means the concentration at half of the fitted maximal effect.

SMILES	Marburg entry	Lassa entry
CC1(C)CC(=O)C2=C(C1)O[C@@]1(CCCCN3C(=O)c4ccccc4C3=O)Cc3c(ccc4ccccc34)[C@H]2O1	-27%[8.59 µM]	-4%[8.59 µM]
CC(=O)C1CC2C=CCOP(=O)(O2)O1 (stereo unspecified)	?	2%
CC/C=C\C/C=C\C/C=C\C/C=C\C/C=C\C/C=C\CCC(=O)O	16%	4%
COCCN1C(=O)CC[C@@]23C1=NC(C(=O)OC)=C(C(=O)OC)[C@@H]2N(CC=C(C)C)c1ccccc13	-14%[8.59 µM]	-9%[8.59 µM]
COC(=O)C1(C(=O)OC)C[C@@H]2CON=C2[C@@H]1c1ccccc1	1%[8.59 µM]	-3%[8.59 µM]
C=CCN=C1NC(CCc2ccccc2)C(C(=O)OC)=C(C)N1CC (stereo unspecified)	?	-13%[8.59 µM]
O=c1ncccn1[C@@H]1O[C@H](CO)C(O)[C@@H]1O (stereo partly specified)	-4%	-3%
CCN(CC)CCOC(=O)C(c1ccccc1)C1CCCCC1 (stereo unspecified)	?	-11%
CCCCNc1ccc(C(=O)OCCN(C)C)cc1	?	-2%
O=C(c1ccc([N+](=O)[O-])cc1)N1[C@H](COCc2ccccc2)C=CS1(=O)=O	-20%	-20%
COC(=O)C1=C(C)NC(C)=C(C(=O)OCCN(C)Cc2ccccc2)C1c1cccc([N+](=O)[O-])c1 (stereo unspecified)	11µM*	25µM*!
CN(C)CCC=C1c2ccccc2C=Cc2ccccc21	11µM*	32µM*!
COc1ccccc1C=CC1=CC2(C)CC1(C)C(c1ccccc1OC)CC2=O (stereo unspecified)	-29%[8.59 µM]	6%[8.59 µM]
COc1ccc(-c2oc3ncnc(N)c3c2-c2ccc(NC(=O)Nc3cc(C(F)(F)F)ccc3F)cc2)cc1	13µM*	.
C#CCCCON=C1C[C@@H](O)[C@H](O)[C@H]2[C@@H]3C(=O)N(Cc4ccc5c(c4)OCO5)C(=O)[C@@H]3CC[C@@H]12	-7%[8.59 µM]	-10%[8.59 µM]
Fc1cccc(COc2ccc(Nc3ncnc4sc(-c5ccco5)cc34)cc2Cl)c1	?	-15%
OCCN1CCN(CC/C=C2/c3ccccc3Sc3ccc(Cl)cc32)CC1	?	-28%[17.8 µM]
CO/C1=C\C(C)=C\[C@@H](C)[C@@H](O)[C@@H](C)C/C(C)=C/C=C\[C@H](OC)C([C@@H](C)[C@@H](O)[C@H](C)[C@@]2(O)C[C@@H](O)[C@H](C)C(C(C)C)O2)OC1=O (stereo partly specified)	0.015µM*	0.023µM*
C[C@]12CC[C@H]3[C@@H](CCC4=CC(=O)CC[C@@]43C)[C@@H]1CC[C@H]2O	5%	-4%
O[C@H]1C[C@H](c2ccccc2)N(CC2CCCCC2)C[C@H]1n1cc(C2CC2)nn1	-30%	-26%
COC1[C@@H](O[C@@H]2O[C@H](C)[C@@H](O[C@H]3C[C@@](C)(O)[C@H](OC(=O)CC(C)C)[C@H](C)O3)[C@H](N(C)C)[C@H]2O)[C@@H](CC=O)C[C@@H](C)[C@@H](O)/C=C/C=C/C[C@@H](C)OC(=O)C[C@H]1OC(C)=O (stereo partly specified)	7%[17.8 µM]	9%[17.8 µM]
CNc1ccc2oc(C[C@@H]3OC4(CC[C@@H]3C)O[C@H]([C@@H](C)C(=O)c3ccc[nH]3)[C@H](C)C[C@H]4C)nc2c1C(=O)O (stereo partly specified)	2.8µM*	2.8µM*
CC(=O)OC1C[C@@]2(C)C(c3ccoc3)OC(=O)C3O[C@@]32[C@]2(C)C(OC(C)=O)CC3C(C)(C)C(OC(C)=O)CC(OC(C)=O)[C@@]3(C)C12 (stereo partly specified)	2%	7%
COC(=O)C1=C(C(=O)OC)[C@@H]2N(Cc3ccccc3)c3ccccc3[C@@]23CCC(=O)N(CC2CCCCC2)C3=N1	11%[8.59 µM]	3%[8.59 µM]
CSC[C@H]1CN(CCc2ccccc2)C(=O)[C@H]1CC(=O)Nc1ccc(Br)cc1	12%	12%
SMILES	Marburg entry	Lassa entry
CCN1CCN(c2cc(-c3ccc(F)cc3)c3c(n2)CCCCCC3)CC1	7.9µM*	13µM*
CCN1C(=S)NC(c2cccc(F)c2)C(C(=O)OC)=C1C (stereo unspecified)	20%[8.59 µM]	7%[8.59 µM]
Cc1cc2c(nc1C)CCCCN2C[C@H](C)ON=C[C@@H](C)[C@H](OCc1ccccc1)C(C)C	?	-19%[8.59 µM]
O=C(Nc1n[nH]c2nnc(-c3cccnc3)cc12)C1CC1	?	-25%
C#CC1(O)C(OC)=CC2C(=O)C1C(c1ccccc1)C2C (stereo unspecified)	-4%[8.59 µM]	.
CC(C)C[C@H](CO)NS(=O)(=O)c1cccc(Cl)c1F	85%	6%
CC1=CC2CC(CCO)OP(=O)(OC1)O2 (stereo unspecified)	-2%	-19%
CN1CCN(CCCN2c3ccccc3Sc3ccc(Cl)cc32)CC1	10µM*	20µM*!
O=C(OCc1cn([C@@H]2CN(C(=O)C3CCCCC3)[C@@H](c3ccc(Cl)cc3)C[C@@H]2O)nn1)c1ccccc1	?	14%
C[C@H]1COc2cc(F)ccc2S(=O)(=O)N1	?	-11%
Oc1ccc2c3c1O[C@H]1c4c(c5ccccc5n4Cc4ccccc4)C[C@@]4(O)C(C2)N(CC2CC2)CC[C@]314	7.9µM*	14µM*
CCN1C(=O)NC(CCc2ccccc2)C(C(=O)OC)=C1C (stereo unspecified)	17%[8.59 µM]	-2%[8.59 µM]
O=C(OCc1cn([C@H]2CN(C(=O)C3CCCCC3)[C@@H](c3ccccc3)C[C@H]2O)nn1)c1ccccc1	?	-28%
CC(C)CCON=O	-23%	-6%
c1ccc2c(N3CCNCC3)nc(-c3ccc4c(c3)OCO4)nc2c1	10µM*	-9%
COC(=O)c1ccc(O)cc1	3%	-7%
O=C(O)c1cc(C(=O)O)c(C(=O)N(Cc2cccc(Oc3ccccc3)c2)[C@H]2CCCc3ccccc32)cc1C(=O)O	7%	-6%
Cc1cc2c(c(=O)n1-c1ccccc1)[C@H]1O[C@](c3ccsc3)(Cc3ccccc31)O2	?	-17%[8.59 µM]
CCN1C(=S)NC(c2cccs2)C(C(=O)OC)=C1C (stereo unspecified)	38%[8.59 µM]	-24%[8.59 µM]
CSc1ccc2c(c1)N(CC[C@H]1CCCCN1C)c1ccccc1S2	7.9µM*	?
CC(=O)OC[C@H]1O[C@H](CC=NO[C@@H](C)c2cn([C@H](CO)Cc3ccccc3)nn2)C=C[C@@H]1OC(C)=O	34%[8.59 µM]	.
COc1cc(OC)cc(-c2sc3ccccc3c(=O)c2I)c1	18µM*	?
CC(=O)OC1C[C@@]2(C)C(c3ccoc3)C[C@H]3O[C@@]32[C@@]2(C)C(=O)C(O)=C3C(C)(C)C(=O)C=C[C@]3(C)C12 (stereo partly specified)	2.5µM*	?
NC(=O)c1sc(-n2cnc3ccccc32)cc1OCc1ccccc1Br	16µM*	.
FC(F)(F)c1cc(NC(=S)NC(c2ccccc2)c2ccccc2)cc(C(F)(F)F)c1	?	-44%
c1ccc(CCc2nc(-c3ccccc3)oc2Nc2ccc3ccccc3c2)cc1	-22%[8.59 µM]	14%[8.59 µM]
COc1ccc2c3c1O[C@H]1C(=O)CC[C@@]4(O)C(C2)N(CC2CC2)CCC314 (stereo partly specified)	?	-7%
CCC(=O)C[C@@H](NC(=O)OC)c1ccc(F)cc1	6%[8.59 µM]	2%[8.59 µM]
CCCCCCCC/C=C\CCCCCCCC(=O)NC(C)C(=O)O (stereo unspecified)	2%	6%
